Test [1] in a line: ATG_TCF_b_cat_CIS: Attagene CIS-FACTORIAL HepG2 Assay for human T-Cell-Factor with beta-catenin (TCF/b-cat) (AID 2282965). The settings on record: HepG2 TCF/beta-catenin cis-reporter transcription, actives raise or lower the signal. An outline of the steps:
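Endogenous transcription factor activity is captured through cis-promoter reporter constructs transiently introduced into human HepG2 liver cells. Induced reporter mRNA is measured after 24 h and fitted bidirectionally relative to DMSO.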

A short description of test [2]: ATG_TAL_CIS: Attagene CIS-FACTORIAL HepG2 Assay for human TAL Basal Promoter (AID 2282966).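 Also: background control endpoint measuring basal TAL promoter reporter mRNA not a specific factor.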 The settings on record: HepG2 Attagene cis-factorial TAL promoter reporter; actives raise or lower the signal. An outline of the steps:
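Readout: reporter mRNA, fluorescence by CE. System: HepG2, transient multi-reporter transfection, endogenous TF activity. Exposure: 24 h. Analysis: bidirectional, DMSO-normalized; background control.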

Test [3] can be described thus: ATG_TGFb_CIS: Attagene CIS-FACTORIAL HepG2 Assay for human Transforming Growth Factor (TGF) (AID 2282967). The settings on record: HepG2 Attagene CIS TGFb reporter, mRNA transcription; actives raise or lower the signal. An outline of the steps:
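HepG2 cells transiently transfected with cis-promoter-driven multiple reporter units measure endogenous TF activity; reporter mRNA quantified at 24 h by RT-PCR, FAM labeling, HpaI digestion and capillary electrophoresis. Bidirectional fit vs DMSO.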

The nature of test [4]: ATG_VDRE_CIS: Attagene CIS-FACTORIAL HepG2 Assay for human Vitamin D Receptor Element (VDRE) (AID 2282968). The settings on record: HepG2 VDRE cis-reporter transcription, actives raise or lower the signal. An outline of the steps: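 Reporter mRNA induction, quantified by capillary electrophoresis of fluorescently labelled RT-PCR products, was read 24 h after dosing HepG2 cells carrying transiently transfected cis-regulated reporter units; gain or loss relative to DMSO.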

In test [5] the target is Nuclear receptor subfamily 1 group I member 3 (Homo sapiens) (UniProt Q14994). In words: ATG_CAR_TRANS: Attagene TRANS-FACTORIAL HepG2 Assay for human Constitutive Androstane Receptor (CAR) (AID 2282969; active = hit-call score of the fitted dose curve at least 0.9, where 1 is the maximum;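 also: activators raise reporter mRNA above DMSO so AC50 marks induction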). The settings on record: HepG2 Attagene TRANS-FACTORIAL CAR reporter. A digest of the protocol:
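Readout is reporter mRNA induction, quantified by fluorescent primer extension and capillary electrophoresis after RT-PCR. Cells were HepG2 transiently carrying chimeric NR-Gal4 constructs with GAL4-UAS reporters, treated for 24 h; activity scored upward from DMSO.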

The target in test [6] is X-box-binding protein 1 (Homo sapiens) (UniProt P17861). The test can be described thus: ATG_Xbp1_CIS: Attagene CIS-FACTORIAL HepG2 Assay for human X-box Binding Protein 1 (XBP1) (AID 2282972). The settings on record: HepG2 XBP1 cis-element reporter, Attagene multiplex; actives raise or lower the signal. An outline of the steps:
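HepG2 cells transiently transfected with cis-regulated multiple reporter transcription units; endogenous transcription factor activity measured 24 hours after chemical dosing. Reporter mRNA quantified by RT-PCR, 6-FAM primer extension, HpaI digestion and capillary electrophoresis; bidirectional fitting versus DMSO.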

A short description of test [7]: ATG_M_19_TRANS: Attagene TRANS-FACTORIAL HepG2 Assay for M19 Transcription Factor (Internal Marker) (AID 2282974; active = hit-call score of the fitted dose curve at least 0.9, where 1 is the maximum). The settings on record: HepG2 Attagene TRANS-FACTORIAL M19 internal marker reporter. An outline of the steps:
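24 h chemical exposure of transiently transfected HepG2 (MRTU library). RNA → oligo(dT) RT → PCR → 6-FAM labelling → HpaI cut → CE fluorescence. Positive-direction fit vs DMSO baseline; background internal-marker readout.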

Test [8] in a line: ATG_GAL4_TRANS: Attagene TRANS-FACTORIAL HepG2 Assay for GAL4 (Internal Marker) (AID 2282976; active = hit-call score of the fitted dose curve at least 0.9, where 1 is the maximum). The settings on record: HepG2 Attagene TRANS GAL4 internal marker reporter. A digest of the protocol:
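Fluorescence from capillary electrophoresis of labelled RT-PCR products quantifies reporter mRNA induction after 24 h dosing of HepG2 cells carrying transfected GAL4-UAS reporter transcription units. Vehicle DMSO serves as baseline.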

For test [9], the target named is Estrogen receptor (Homo sapiens) (UniProt P03372). In words: ATG_ERa_TRANS: Attagene TRANS-FACTORIAL HepG2 Assay for human Estrogen Receptor alpha (ERa) (AID 2282970; active = hit-call score of the fitted dose curve at least 0.9, where 1 is the maximum). The settings on record: HepG2 Attagene TRANS ERa GAL4 reporter, mRNA. An outline of the steps:
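Transactivation via ERa-Gal4 chimera in HepG2; 24 hour incubation; reporter mRNA detected by fluorescence RT-PCR and capillary electrophoresis.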

The target of test [10] is Steroid hormone receptor ERR1 (Homo sapiens) (UniProt P11474). The test can be described thus: ATG_ERRa_TRANS: Attagene TRANS-FACTORIAL HepG2 Assay for human Estrogen-Related Receptor alpha (ERRa) (AID 2282971; active = hit-call score of the fitted dose curve at least 0.9, where 1 is the maximum). The settings on record: HepG2 Attagene TRANS reporter, ERRa transactivation. A digest of the protocol: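 HepG2 cells were transiently transfected with multiple GAL4-UAS reporter units, then dosed with compound for 24 h. Total RNA was reverse-transcribed, reporter cDNA PCR-amplified and fluorescently labelled, and fragments resolved by capillary electrophoresis; induction was compared with DMSO.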
Chain of Steroid hormone receptor ERR1 (Homo sapiens) (P11474 whole entry, looked up, the tested form may be a part): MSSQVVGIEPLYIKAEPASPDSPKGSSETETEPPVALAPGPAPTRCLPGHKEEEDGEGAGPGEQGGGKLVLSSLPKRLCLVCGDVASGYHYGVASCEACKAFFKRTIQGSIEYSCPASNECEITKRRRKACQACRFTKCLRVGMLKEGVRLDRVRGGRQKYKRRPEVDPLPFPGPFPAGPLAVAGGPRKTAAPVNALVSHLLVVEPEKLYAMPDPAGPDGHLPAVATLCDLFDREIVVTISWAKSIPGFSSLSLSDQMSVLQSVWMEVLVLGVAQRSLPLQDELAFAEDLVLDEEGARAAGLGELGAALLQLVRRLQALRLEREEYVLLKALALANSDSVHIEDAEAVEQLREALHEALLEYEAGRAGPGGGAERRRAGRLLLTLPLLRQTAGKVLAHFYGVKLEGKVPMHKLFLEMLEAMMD

The structures appear in SMILES notation. Inconclusive results are not listed. Active and inactive are the calls of the source. The calls were made as follows, unless noted: active = hit-call score of the fitted dose curve at least 0.9, where 1 is the maximum; inactive = score below 0.9.

Chain of X-box-binding protein 1 (Homo sapiens) (P17861 whole entry, looked up): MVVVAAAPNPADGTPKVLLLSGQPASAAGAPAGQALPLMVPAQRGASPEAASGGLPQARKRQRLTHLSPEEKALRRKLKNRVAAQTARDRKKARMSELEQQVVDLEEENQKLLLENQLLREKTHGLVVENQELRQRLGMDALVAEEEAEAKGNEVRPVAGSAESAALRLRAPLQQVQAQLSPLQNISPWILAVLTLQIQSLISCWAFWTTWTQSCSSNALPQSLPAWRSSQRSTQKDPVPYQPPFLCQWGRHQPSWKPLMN
Chain of Estrogen receptor (Homo sapiens) (P03372 whole entry, looked up, the tested form may be a part): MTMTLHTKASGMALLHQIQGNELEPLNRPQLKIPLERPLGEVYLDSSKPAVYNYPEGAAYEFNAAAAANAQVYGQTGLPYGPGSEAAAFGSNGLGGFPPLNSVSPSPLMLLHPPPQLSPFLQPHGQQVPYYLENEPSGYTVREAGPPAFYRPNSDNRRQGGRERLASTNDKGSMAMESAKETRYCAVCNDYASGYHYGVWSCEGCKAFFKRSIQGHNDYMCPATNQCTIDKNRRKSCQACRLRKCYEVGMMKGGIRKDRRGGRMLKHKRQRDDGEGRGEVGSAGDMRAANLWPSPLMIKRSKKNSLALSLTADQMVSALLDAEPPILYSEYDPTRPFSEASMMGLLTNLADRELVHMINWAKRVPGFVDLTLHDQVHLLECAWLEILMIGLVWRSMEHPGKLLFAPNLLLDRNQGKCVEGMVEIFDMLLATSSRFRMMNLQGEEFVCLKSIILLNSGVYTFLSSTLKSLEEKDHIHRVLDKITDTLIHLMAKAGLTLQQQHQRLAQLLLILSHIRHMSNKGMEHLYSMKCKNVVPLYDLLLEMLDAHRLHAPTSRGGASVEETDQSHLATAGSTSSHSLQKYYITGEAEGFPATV
Chain of Nuclear receptor subfamily 1 group I member 3 (Homo sapiens) (Q14994 whole entry, looked up, the tested form may be a part): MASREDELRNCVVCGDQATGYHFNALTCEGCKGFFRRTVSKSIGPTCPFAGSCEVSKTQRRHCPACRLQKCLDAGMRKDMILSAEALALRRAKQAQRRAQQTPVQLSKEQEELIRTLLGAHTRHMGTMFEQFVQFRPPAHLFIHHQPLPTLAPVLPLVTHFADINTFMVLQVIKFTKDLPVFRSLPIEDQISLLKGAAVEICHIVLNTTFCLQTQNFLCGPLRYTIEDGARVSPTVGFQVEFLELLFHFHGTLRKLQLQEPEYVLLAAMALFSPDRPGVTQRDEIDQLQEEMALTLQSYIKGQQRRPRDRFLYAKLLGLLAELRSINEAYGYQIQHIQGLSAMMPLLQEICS

Consider `C=C(C)CCCC`, for which the molecule was classed as inactive in test [1], in test [2], in test [3], in test [4], in test [5] and in [6]. Also, the call in [7] and in test [8] was inactive.
In the case of `Cc1ccc(O)c(-n2nc3ccccc3n2)c1`, the call in [1], in [2], in test [3], in [4], in [5] and in test [6] was inactive. Moreover, in [9], the AC50 is 13.4 µM (active).
`CC1=CCC(=O)O1`: the outcome in [1], in [2], in test [3], in [4], in [5] and in test [10] was inactive. Moreover, the molecule was classed as inactive in test [6].
In the case of `OCCCCl`, the outcome in test [1], in [2], in test [3], in test [4], in test [5] and in [10] was inactive. Moreover, the molecule was classed as inactive in test [6], in [7] and in test [8].
With `Nc1cccnc1N`, the result in test [1], in test [2], in test [3], in test [4], in test [5] and in test [6] was inactive. Besides, the result in test [7] and in [8] was inactive.
As to `CCc1ccc(C)nc1`, the outcome in test [1], in [2], in test [3], in test [4], in [5] and in test [6] was inactive. Moreover, the molecule was called inactive in [7] and in test [8].
With `Cc1ccc([N+](=O)[O-])c(C)c1`, the molecule was called inactive in test [1], in [2], in test [3], in test [4], in [5] and in test [10]. The call in [6] was inactive.
As for `CCCCCCCCn1sc(Cl)c(Cl)c1=O`, the result in [1], in test [2], in [3], in [4], in test [5] and in test [9] was inactive. Moreover, the call in test [6] and in [8] was inactive.
In the case of `NC(=O)C(F)(F)C(F)(F)C(F)(F)C(F)(F)C(F)(F)C(F)(F)C(F)(F)F`, the result in [1], in test [2], in test [3], in [4], in [10] and in test [6] was inactive. Moreover, the call in test [7] was inactive. Besides, the AC50 in [9] is 9.95 µM (active).
Turning to `COC(=O)c1ccc(C=O)cc1`, the call in [1], in test [2], in [3], in test [4], in test [9] and in test [10] was inactive. Also, the molecule was called inactive in test [6], in test [7] and in [8].
In the case of `CN(C(=O)C(F)(F)C(F)(F)C(F)(F)F)[Si](C)(C)C`, the result in test [1], in test [2], in test [3], in test [4], in test [9] and in [10] was inactive. Also, in [6], the result was inactive.
On to `CSc1ccc(O)cc1C`, for which the molecule was called inactive in test [1], in test [2], in test [3], in [4], in test [10] and in [6]. For the same molecule, the call in [7] and in test [8] was inactive. The AC50 in test [9] is 11.3 µM (active).
With `CC(C)=CCCC(C)O` (configuration not stated), the call in test [1], in test [2], in test [3], in [4], in test [5] and in [6] was inactive. The molecule was classed as inactive in [8].
Consider `Nc1c(Br)cc([N+](=O)[O-])cc1Br`, for which the outcome in test [1], in [2], in test [3], in test [4], in [9] and in [10] was inactive. Besides, the outcome in test [6] and in [8] was inactive.
Turning to `OCCCC(F)(F)C(F)(F)C(F)(F)C(F)(F)C(F)(F)C(F)(F)C(F)(F)C(F)(F)F`, the AC50 in [1] is 28.9 µM (active); in test [9] it was 10.9 µM (active). Moreover, the molecule was called inactive in test [2], in test [3], in test [4], in test [10] and in test [6].
As for `OCC(O)CC(F)(F)C(F)(F)C(F)(F)C(F)(F)F` (configuration not stated), the call in test [1], in test [2], in test [3], in [4], in test [10] and in test [6] was inactive. Also, in test [9], the AC50 was 70.8 µM (active).
With `FC(F)(F)C(F)(F)C(F)(F)CC1CO1` (configuration not stated), the molecule was classed as inactive in [1], in test [2], in test [3], in test [4], in test [9] and in [10]. Besides, the result in [6] and in [8] was inactive.
As for `O=C(O)C(F)(F)C(F)(F)C(F)(F)OC(F)(F)F`, the call in test [1], in test [2], in test [3], in test [4], in [5] and in [6] was inactive. In addition, the molecule was called inactive in test [7] and in test [8].
`O=C=NCc1cccc(CN=C=O)c1`: the molecule was called inactive in [1], in test [2], in test [3], in [4], in test [5] and in test [6]. Also, the call in test [8] was inactive.
On to `OC(O)C(F)(F)C(F)(F)F`, for which the molecule was classed as inactive in test [1], in test [2], in test [3], in test [4], in test [9] and in test [10]. The outcome in [6] and in test [8] was inactive.
Turning to `COC(F)(C(F)F)C(F)(F)F` (configuration not stated), the call in test [1], in test [2], in test [3], in test [4], in test [9] and in test [10] was inactive. The outcome in [6] and in test [8] was inactive.
As for `CC(C)CC=C(C=O)c1ccccc1`, the outcome in [1], in test [2], in test [3], in test [4], in test [10] and in test [6] was inactive. Further, the result in [7] and in [8] was inactive. Besides, in test [9], the AC50 was 21.5 µM (active).
For the molecule `NCC(F)(F)C(F)(F)C(F)(F)C(F)(F)C(F)(F)C(F)(F)F`, the outcome in [1], in test [2], in [3], in test [4], in [9] and in test [10] was inactive. The outcome in test [6] and in test [8] was inactive.
Consider `O=S(=O)(O)CCC(F)(F)C(F)(F)C(F)(F)C(F)(F)C(F)(F)C(F)(F)C(F)(F)C(F)(F)F`, for which the outcome in [1], in [2], in test [3], in test [4], in [9] and in test [10] was inactive. Moreover, the call in test [6] and in test [8] was inactive.
Regarding `CCOC(C=C(C)CCC=C(C)C)OCC`, the molecule was called inactive in [1], in test [2], in test [3], in [9], in test [10] and in test [6]. The molecule was called inactive in test [7] and in test [8]. Further, the AC50 in [4] is 49.7 µM (active).
Take `CC1=CC2C3C=CC(C3)C2C1C` (configuration not stated): the molecule was classed as inactive in [1], in test [2], in test [3], in test [9], in test [10] and in [6]. Besides, the AC50 in [4] is 1.81 µM (active).
For the molecule `NCC(F)(F)C(F)(F)C(F)(F)C(F)(F)C(F)(F)C(F)(F)C(F)(F)C(F)(F)F`, the call in [1], in [2], in test [3], in test [4], in test [9] and in test [10] was inactive. The call in test [6] and in [8] was inactive.

The record behind these values is PubChem BioAssay (EPA / NIEHS).
